Legend:
Test in all cases: PBM binding z-score (relative to random genomic background probes); higher = stronger binding; sequences stand for … in GC…GCGATTGACAGCGTAGAATGAAGG
[1] = test system: FXR:RXRa (NR concentration 270 nM, RXRa partner concentration 90 nM)
How it was run: (§1)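 Each nuclear receptor dimer, without ligand, was incubated for 1 h on custom Agilent 4×180K protein-binding microarrays. Binding was detected with antibodies against each partner (one per run), and scanned fluorescence was regression-normalized. The binding z-scores are referenced to random human genomic background probes.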

[2] = test system: LXRa:RXRa (NR concentration 270 nM, RXRa partner concentration 90 nM)
How it was run: as §1

[3] = test system: LXRa homodimer (NR concentration 270 nM)
How it was run: as §1

[4] = test system: LXRb:RXRa (NR concentration 270 nM, RXRa partner concentration 90 nM)
How it was run: as §1

[5] = test system: LXRb homodimer (NR concentration 270 nM)
How it was run: as §1

[6] = test system: PPARa:RXRa (NR concentration 270 nM, RXRa partner concentration 90 nM)
How it was run: as §1

[7] = test system: PPARg:RXRa (NR concentration 180 nM, RXRa partner concentration 90 nM)
How it was run: as §1

[8] = test system: PPARg:RXRa 270nM:90nM, anti-RXR (NR concentration 270 nM, RXRa partner concentration 90 nM)
How it was run: as §1

[9] = test system: PPARg:RXRa 30nM:10nM, anti-RXR (NR concentration 30 nM, RXRa partner concentration 10 nM)
How it was run: as §1

[10] = test system: PPARg:RXRa 90nM:30nM, anti-RXR (NR concentration 90 nM, RXRa partner concentration 30 nM)
How it was run: as §1

[11] = test system: PPARg:RXRa DBDmut IVT, anti-RXR (DBD mutation: RXRa K156A/R161A, NR concentration 270 nM, RXRa partner concentration 90 nM)
How it was run: as §1

[12] = test system: PPARg:RXRa IVT, anti-PPARg (NR concentration 270 nM, RXRa partner concentration 90 nM)
How it was run: as §1

[13] = test system: PPARg DBDmut:RXRa IVT, anti-PPARg (DBD mutation: PPARg1 K132A/R137A, NR concentration 270 nM, RXRa partner concentration 90 nM)
How it was run: as §1

[14] = test system: PPARg DBDmut IVT, anti-PPARg (DBD mutation: PPARg1 K132A/R137A, NR concentration 270 nM)
How it was run: as §1

[15] = test system: PPARg homodimer (NR concentration 180 nM)
How it was run: as §1

[16] = test system: PXR:RXRa (NR concentration 270 nM, RXRa partner concentration 90 nM)
How it was run: as §1

[17] = test system: PXR homodimer (NR concentration 270 nM)
How it was run: as §1

[18] = test system: RARa:RXR (NR concentration 270 nM, RXRa partner concentration 90 nM)
How it was run: as §1

[19] = test system: RARa homodimer (NR concentration 270 nM)
How it was run: as §1

[20] = test system: RARb:RXRa (NR concentration 270 nM, RXRa partner concentration 90 nM)
How it was run: as §1

Row | Sequence | PBM binding z-score [1] | PBM binding z-score [2] | PBM binding z-score [3] | PBM binding z-score [4] | PBM binding z-score [5] | PBM binding z-score [6] | PBM binding z-score [7] | PBM binding z-score [8] | PBM binding z-score [9] | PBM binding z-score [10] | PBM binding z-score [11] | PBM binding z-score [12] | PBM binding z-score [13] | PBM binding z-score [14] | PBM binding z-score [15] | PBM binding z-score [16] | PBM binding z-score [17] | PBM binding z-score [18] | PBM binding z-score [19] | PBM binding z-score [20]
1 | TCTGCTAGGTCAACGATGTTCAGCTAATCTGCTA | 3 | 2.22 | -0.237 | 1.39 | -0.31 | 3.1 | 2.54 | 3.01 | 2.01 | 2.42 | 4.36 | 4.43 | 0.0539 | 0.546 | 0.745 | 1.4 | -0.689 | 2 | -0.343 | 4.15
2 | ACTAGCAGGCCAATGGTCACTCAAGATTAGTCCG | -0.525 | -0.42 | -0.46 | -0.417 | -0.678 | 0.789 | 2.17 | 3.26 | 0.959 | 2.79 | 0.92 | 0.714 | -0.0875 | -0.449 | 0.0967 | -0.626 | -0.69 | -0.449 | -0.683 | 0.677
3 | CCTTCCGGGTCACTCCAGGTTATAGCATCGGAGT | 4.29 | 7.37 | 1.67 | 5.1 | 0.22 | 4.38 | 4.22 | 4.36 | 1.22 | 3.15 | 3.76 | 4.8 | 0.383 | -0.795 | 1.88 | 4.83 | 0.335 | 3.65 | 0.518 | 3.77
4 | TCATATAGGTAATACAAGTGAAAGTCGGCATCTA | 1.52 | 1.28 | 0.46 | 1.17 | 0.185 | 1.59 | 1.39 | 2.52 | 4.29 | 3.28 | 4.19 | 2.25 | 0.992 | 1.83 | 1.46 | 0.916 | 0.336 | 1.3 | 1.79 | 0.7
5 | AGAATGAGGTTACCAAAGATCAGGGAAACGCTTG | 1.86 | 6.59 | -0.00475 | 3.1 | -0.712 | 3.65 | 3 | 3.03 | 0.954 | 2.22 | 3.53 | 3.38 | 1.26 | 1.04 | 1.16 | 1.38 | 0.241 | 2.16 | -0.326 | 2.03
6 | ATCGAAAGGTCGACGAGGTGAGCATACACCGTTT | 4.55 | 3.16 | 0.0611 | 2.6 | 0.486 | 4.14 | 2.93 | 3.33 | 0.968 | 2.23 | 0.211 | 2.48 | 1.06 | 0.825 | 1.88 | 2.91 | 0.446 | 3.9 | 0.74 | 3.9
7 | TCTCGGAGGACACGAAAGGTCAGAGGTCGACATC | 3.84 | 4.45 | 3.58 | 4.14 | 0.107 | 4.5 | 3.27 | 4.29 | 3.24 | 3.74 | 1.89 | 2.44 | -0.583 | -0.569 | 2.83 | 5.34 | 0.827 | 6.51 | 1.05 | 4.57
8 | CGTCAAAGTTCAATTAAGGTAACGTAAAGCACGC | 6.45 | 5.3 | 3.51 | 3.7 | 2.06 | 4.58 | 4.09 | 4.67 | 1.7 | 3.44 | 0.465 | 2 | 1.09 | 1.89 | 3.06 | 5.26 | 3.98 | 3.88 | 1.69 | 4.78
9 | CCTACTTGGCCATCAGGTCATTGATATCAACGTT | 2.95 | 1.81 | 2.06 | 2.21 | 0.454 | 2.12 | 0.623 | 1.36 | 0.665 | 1.13 | 1.33 | 1.93 | 0.603 | 0.617 | 1.82 | 1.95 | 1.62 | 2.17 | 1.76 | 2.19
10 | CAAACTAGGTCACGAAAAGTCAAAGTCGAATGAC | 4.52 | 5.32 | 0.989 | 3.22 | 0.716 | 5.53 | 9.43 | 7.43 | 5.91 | 7.51 | 8 | 9.2 | 4.41 | 4.13 | 2.52 | 2.27 | 0.426 | 3.44 | 0.939 | 4.58
11 | AGAATGATGTTATTAAGATCAGGGAATTGCGGTC | -0.0815 | -0.447 | 6.67e-05 | -0.339 | -0.205 | 0.0831 | 0.179 | -0.306 | -0.179 | -0.208 | -0.219 | 0.135 | 0.648 | 0.441 | 0.197 | -0.0155 | -0.0811 | 0.136 | 0.841 | -0.333
12 | GCTATTAGTTGAAAGGGCCACCGAATGATTCTCG | -0.0568 | 0.0381 | -0.327 | -0.256 | -0.647 | 0.401 | 0.611 | 1.6 | 0.211 | 0.953 | 0.635 | -0.116 | 0.0939 | -0.248 | 0.586 | -0.34 | -0.184 | -0.0438 | 0.309 | 1.02
13 | CCTATTAGTTGACCATAAGGGCAACCTAAGCTCG | 1.15 | 0.43 | 0.487 | 0.701 | 0.685 | 0.846 | 0.521 | 0.842 | 0.125 | 0.491 | 0.374 | 0.836 | 0.365 | 0.874 | 1.32 | 0.876 | 0.98 | 1.49 | 2.27 | 1.57
14 | ACTATTAGTTGACTTAGGGCAACCGGTACGACGC | 0.0418 | 0.216 | 0.333 | 0.0684 | 0.939 | 0.187 | 0.638 | 0.108 | 0.302 | 0.142 | 0.0602 | 0.506 | 0.963 | 0.218 | 0.403 | 0.35 | 0.564 | 0.898 | 0.577 | 1.14

Source: the supplement of paper PMC6555819
